Screen size: about 53,000 sequences; about 3,700 (7%) were called active.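 Rule for the calls: active = gene knockdowns whose robust z-score for IL-1 alpha signal is at least 2 or at most -2, so actives lie on both sides; inactive = the rest.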 The sample as a whole holds a higher share of actives than the screen did.
assay: Components of the Cytosolic LPS Sensing Pathway: Gene Identification via Genome-wide siRNA Screen; details: RAW264.7 macrophages, IL-1a HTRF, actives lie on both sides, screened at 100 nM (by protocol), cells primed 5 h with Pam3CSK4 first;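 note: robust z of the log signal after scaling to non-targeting control siRNA wells of the plate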
Method in brief: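 Cells (RAW264.7, 1×10^4 per well) were transfected with siRNA at 100 nM and cultured 48h at 37 degrees C. Pam3CSK4 was added for 5 hours; LipidA transfection followed for 24 hour. IL-1a was then measured by HTRF.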

Row | Sequence | z-score
1 | GGCUUAUGACGAAUUAGUCTT against Ubn2 | 0.274 (inactive)
2 | GGACCUGUUUUGGAAAUAUTT against Jchain | -0.613 (inactive)
3 | GGCCUCCAAUAAAGCUCAGTT against Ttc28 | -2.07 (active)
4 | CCUAAUGUUUAGAUCCAUATT against Gcm2 | 0.11 (inactive)
5 | GGAUAUCAUAUUUUCUCAGTT against Fam71d | 0.0644 (inactive)
6 | GGACAGUGCCACUUAAACCTT against Tbxa2r | -1 (inactive)
7 | CCAGAAGAACAAGGAAGUATT against Gm6460 | -0.914 (inactive)
8 | CCUCCUGUACGAACACGCATT against Sars2 | -0.118 (inactive)
9 | CGGUCUUCCCGUGGUUCAATT against Gm5114 | -0.992 (inactive)
10 | GGGAAUCUUGGCAUGAUGGTT against Olfr1030 | -0.325 (inactive)
11 | GGAGACCUUCCAGAACACATT against Mesd | 2.38 (active)
12 | GGUGGUUCUGGUGUACAGUTT against Nxf1 | -1.98 (inactive)
13 | CGGCUUUGAAGUGGUGUAUTT against Smad9 | 1.66 (inactive)
14 | GCCAAGAGUUUGAUAUAUATT against Plekhg3 | 1.79 (inactive)
15 | GCUGGAAAUGACACUGCCUTT against C1qtnf7 | 1.45 (inactive)
16 | CCCAUCAUCUUCCCAUUCGTT against Olfr146 | -0.204 (inactive)
17 | CCGGGUCAGGACAAUUCAUTT against Hsd17b1 | 1.87 (inactive)
18 | CCUUGCCUUUACUACCAGUTT against Olfr15 | -0.187 (inactive)
19 | CCACCUUUCGUGCAUUAUCTT against Coro6 | 1.32 (inactive)
20 | GGAAAGAGCCAUCCUUUGATT against Gnmt | -0.186 (inactive)
21 | GGUCUUGCUGUUCGAAGAATT against Gsx1 | 0.417 (inactive)
22 | GGGCUGCUAUUUUGAUGGUTT against Chrd | 0.704 (inactive)

Row | Sequence | z-score
23 | GGUUGGAUUAUUAGGAAUUTT against Dnah5 | 0.0387 (inactive)
24 | CGAGCUUAUGCUGAAACCATT against 3830417A13Rik | -2.45 (active)
25 | GCUAAUGUGGAGGACUCACTT against Chml | -0.574 (inactive)
26 | GGGUCAGCCAAAGGAAAAUTT against Nlrc3 | -0.193 (inactive)
27 | GGCAGGUGUUAAGGCUUCATT against Tas2r117 | 0.873 (inactive)
28 | GAGUAUCAUUUCCUGUUUUTT against Olfr389 | -0.395 (inactive)
29 | GGAUAUGACUAGGUGAAUUTT against Ebf3 | -1.04 (inactive)
30 | GGAGCAAGUAUUUACAUUGTT against Psmd10 | 1.55 (inactive)
31 | CGCGGAGGUCUCUCUUAUUTT against Prss39 | 2.22 (active)
32 | CCUAGUGUGUGCUUUUCGGTT against Akr7a5 | -0.502 (inactive)
33 | GGAGCUGUAUGAGAUAGAGTT against Zfp566 | 4.15 (active)
34 | GCCCUAAAUCCUUUUAUUATT against Trpc7 | 2.78 (active)
35 | GGAAGCUGCACGGCAACUUTT against Btn2a2 | -0.132 (inactive)
36 | GCUCGAAAACUGAGAGUUATT against Pcdhgb1 | 3.32 (active)
37 | GGUUUCGAACUGAUGAAGCTT against Nemf | 0.284 (inactive)
38 | GGAAGUCCUAUGAUUAAACTT against Zfand1 | -0.633 (inactive)
39 | GGACAUUAUUUCUAUAUGGTT against Eif4e2 | -1.2 (inactive)
40 | GGAACAAGUAAAAUUCGUCTT against Tssk2 | 1.71 (inactive)
41 | GGGUCCUUUUUAGCUGUAGTT against Vdac1 | 3.83 (active)
42 | GGACAUGGCUUUAUAACCUTT against Dcdc5 | 0.256 (inactive)
43 | GGAGUCAUAUGCACAGAUCTT against Tcte3 | -0.706 (inactive)
44 | GGUCCUAUGGAUUAAUGCUTT against Ccn4 | 3.46 (active)

Row | Sequence | z-score
45 | GGUAUAGUAGUGGAAGAUUTT against Uso1 | 0.341 (inactive)
46 | GGCCUUGUAUCUCUUUACATT against Hdgf | 0.425 (inactive)
47 | GGCCAGGAAAUAUGAAAUATT against Phtf1 | -0.352 (inactive)
48 | GGAGUUAGAUGCCCUCAAGTT against Trappc6a | -0.796 (inactive)
49 | CGAAGGGAUUGAUUUGACUTT against Kars | -0.324 (inactive)
50 | GGGUCUUUAAACUGAAAGATT against Sh3pxd2a | 0.0777 (inactive)
51 | GCUUUUUUAUGCAUUCCAATT against Rock1 | 0.575 (inactive)
52 | GGCCUGUUUUGUACUUUUATT against Polr3gl | 0.149 (inactive)
53 | CCCUGAACAGGUCAUCUGUTT against Ctps2 | 0.822 (inactive)
54 | CCCUUAAUAAAGAAGGGACTT against Atg9a | 0.961 (inactive)
55 | GGAUGAGCUGAGGAAAUCCTT against Psd2 | -0.535 (inactive)
56 | CCCAGCUAGACAGUCUUUCTT against Il11 | 2.58 (active)
57 | CGUGGUAGUGAAAAUUGAGTT against Xbp1 | 0.282 (inactive)
58 | GGUUCUGAAAGAGUGUUAGTT against Htatsf1 | -1.58 (inactive)
59 | GCACAUGUGUUUAUACAUUTT against Sfxn3 | -0.556 (inactive)
60 | GAUUAGCAUCCAUGAACACTT against Tcl1b2 | 2.16 (active)
61 | GGAAAAAAGGUCUGUAAAUTT against Ubl4b | 0.223 (inactive)
62 | GGGCCAAGAAAACCUACACTT against Cyp11b2 | 2.63 (active)
63 | GGACUGUCAUCUUCCUCAGTT against Ston2 | -2.97 (active)
64 | GGAGGAACAUAUCAAGGAATT against Tmem143 | 2.27 (active)
65 | CGUUGUUUAUUCCAAAGAGTT against Runx1 | 0.44 (inactive)
66 | GUGGAUACGUGGGAAAGUCTT against Nmnat1 | 0.0316 (inactive)

Row | Sequence | z-score
67 | CGUGGUGCAGAAUUUUUAUTT against Cldn14 | 1.13 (inactive)
68 | GCCAUGAGACACCUUCUCUTT against Olfr843 | -1.96 (inactive)
69 | GGCUGAAGGAGCAAUCAAATT against L3mbtl3 | 1.85 (inactive)
70 | CGGAUUCGUCUGUUUUCUGTT against Ddi2 | 1.97 (inactive)
71 | GGAUCAGGAUUUAAUGAAUTT against Zc2hc1a | -1.13 (inactive)
72 | GGAUUCAGAAAUCUGGAAATT against Nmnat3 | -0.199 (inactive)
73 | GGAAUAGAAGCACUGUGUGTT against Brs3 | -1.35 (inactive)
74 | GGUACACUACAUGACUCAUTT against Sall4 | 2.35 (active)
75 | GGGUGUUAGAAAUCAUUAUTT against Dgkd | 1.19 (inactive)
76 | GCAUGUUUUACAGUGUUCATT against Rxfp1 | 2.7 (active)
77 | AAAGGACUGCCUAAGACAATT against Vmn1r203 | -0.921 (inactive)
78 | GGAUUCGUUCAGCUAAGGGTT against Olfr1023 | 1.29 (inactive)
79 | GGAUGCUUUAACUUCAAACTT against Crebrf | 2.56 (active)
80 | GGAGAUACAGGAUAUUAUUTT against Nme5 | -0.0528 (inactive)
81 | GGAUAUCUUCAUAUUGGUGTT against Ces1f | 4 (active)
82 | GGACACAUGGAAGAGGAUUTT against Rnf139 | 0.513 (inactive)
83 | GGAAGAAAAGGGAUAUCAGTT against Xirp1 | 0.253 (inactive)
84 | GCCAUACGAUCUGCAUUUCTT against Zbtb38 | -1.85 (inactive)
85 | GGGAGAAUUGUAGAUUAUUTT against Myo10 | 0.475 (inactive)
86 | GGAGUACGAAUUCCUCACUTT against Arhgdib | -0.0475 (inactive)
87 | CCAGUUAAGCCAAACUAUGTT against Wdr5 | -2.21 (active)
88 | GGCUUACAAAAAGUACAUCTT against Tpt1 | 4.36 (active)

Row | Sequence | z-score
89 | GGAAAUACCCACCUUAUACTT against Efhc2 | 2.51 (active)
90 | CCUUUUGUUUUACCUACUCTT against Tbx22 | 2.32 (active)
91 | GCGAAUUGGAACAGCUGACTT against Sh3glb1 | -0.982 (inactive)
92 | GGUGGAAAAUGGUUGGUUUTT against Mfap3 | -0.493 (inactive)
93 | GGCUUUAAUGAAAUUAUGGTT against Asap2 | 1.4 (inactive)
94 | GGCAAGAUGAAUUAAAAUGTT against Gcfc2 | -0.964 (inactive)
95 | GGAGUUUCUGGAAUGCAGGTT against Sec22c | 0.741 (inactive)
96 | CCUACGUGAUAUCCUUUUATT against Vrk1 | 0.0128 (inactive)
97 | CCUUCUUCUUACUGAUAAUTT against Olfr1276 | -0.471 (inactive)
98 | GGGUGUCUUCAACAAGUACTT against Dnttip1 | -1.71 (inactive)
99 | CCUGGACAAGCUAUACCUUTT against Cdc45 | 0.952 (inactive)
100 | GGAGAAGUCAUUGUUUUUGTT against Klhdc2 | -0.493 (inactive)
101 | GGGAUAGCAAGACUUUCACTT against C5ar1 | 0.194 (inactive)
102 | CCAAUCCAAUGAAUGUUUCTT against A330070K13Rik | -1.75 (inactive)
103 | GGUGAAUCUAUUUACCUGCTT against Fam71d | 0.317 (inactive)
104 | GGUGGAAAAGUGAAAAAGGTT against Ddx18 | 0.158 (inactive)
105 | GGUUAUCAGAGGUUUAGUUTT against Oser1 | 0.23 (inactive)
106 | CCUGUUUCUGACCUAAUACTT against Syn1 | -0.088 (inactive)
107 | GCAAAGAAGUGUAUGUGUUTT against Olfr273 | 0.0336 (inactive)
108 | GCUCCUGGUCUCAUUUACATT against Taf9b | -0.386 (inactive)
